The text below walks through data of PubChem BioAssay (NCATS).

Records with an inconclusive call do not appear. Values without a mark were called inactive. Calls of active or inactive are those of the source. Calls follow the shape of the dose curve; as a rule, active = well fitted curve in the direction sought with a large enough effect; inconclusive = small, poorly fitted or top-dose-only effect, or another doubt; inactive = no such curve, though single readings can be large; an effect the other way counts as inactive or inconclusive.

The subject of one assay is MKL-1. The assay can be described thus: qHTS assay to identify novel small-molecules to repurpose for Merkel cell carcinoma treatment (AID 1296009). Also: nearly all actives have a fitted effect of over 60% in size. Also: potency is read from the fitted curve at half-maximal effect. The settings on record: MCC and control cell lines, CellTiter-Glo viability, 72 h; series mostly up to 46 µM. The method in brief: (§1)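 Cell viability, measured as CellTiter-Glo luminescence, was normalized between DMSO and no-cell wells. The cells had been exposed to 8- or 11-point compound dilutions for 72 hr at 37 degree celsius.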
For orientation: Quantitative high-throughput screening tests each substance at several concentrations.

A further assay deals with MKL-2. The description is as above. The settings on record: MCC and control cell lines, CellTiter-Glo viability, 72 h; series mostly up to 46 µM. In short, it runs like this:
as §1
(Cellular ATP, detected with luciferase, serves as a proxy for viable cell number.)

The subject of a further assay is NIH3T3. The description is as above. The settings on record: MCC and control cell lines, CellTiter-Glo viability, 72 h; series mostly up to 44.8 µM. In short, it runs like this: as §1
Another assay relates to UISO. The assay is described as above. Particulars: MCC and control cell lines, CellTiter-Glo viability, 72 h; series mostly up to 46 µM. In short, it runs like this:
as §1

Another assay concerns WaGa. The assay is described as above. Particulars: MCC and control cell lines, CellTiter-Glo viability, 72 h; series mostly up to 46 µM. In short, it runs like this:
as §1

For a further assay, the system named is C33A. The assay can be described thus: Primary qHTS to identify gynecologic anti-cancer compounds using libraries of approved drugs and bioactive compounds (AID 1345084). Also: nearly all actives have a fitted effect of over 55% in size. The settings on record: Gynecologic cancer cell panel viability, ATPlite luminescence, 48 h; series mostly up to 57.5 µM. The method in brief:
(§2)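 Cells, 1,000 per well, were allowed to settle for 16 h at 37 C before compound addition. Five concentrations were tested for 48 h, and viability was read by ATPlite luminescence after 15 min at room temperature.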

A further assay has as its system CAOV3. The description is as above. Particulars: Gynecologic cancer cell panel viability, ATPlite luminescence, 48 h; series mostly up to 57.5 µM. The method in brief:
as §2

The next assay deals with CASKI. The description is as above. Particulars: Gynecologic cancer cell panel viability, ATPlite luminescence, 48 h; series mostly up to 57.5 µM. The method in brief: as §2
The next assay relates to Es-2. Described as above. The settings on record: Gynecologic cancer cell panel viability, ATPlite luminescence, 48 h; series mostly up to 57.5 µM. The method in brief: as §2
For the next assay, the system named is HeLa. The assay is described as above. Particulars: Gynecologic cancer cell panel viability, ATPlite luminescence, 48 h; series mostly up to 57.5 µM. The method in brief:
as §2

In a further assay the test system is Hek293T. The description is as above. The settings on record: Gynecologic cancer cell panel viability, ATPlite luminescence, 48 h, control line for the selectivity index; series mostly up to 57.5 µM. In short, it runs like this:
as §2

For a further assay, the system named is JEG-3. Described as above. Particulars: Gynecologic cancer cell panel viability, ATPlite luminescence, 48 h; series mostly up to 57.5 µM. In short, it runs like this:
as §2

In a further assay the test system is OV90. The description is as above. The settings on record: Gynecologic cancer cell panel viability, ATPlite luminescence, 48 h; series mostly up to 57.5 µM. The method in brief: as §2
The subject of a further assay is PA-1. Described as above. Particulars: Gynecologic cancer cell panel viability, ATPlite luminescence, 48 h; series mostly up to 57.5 µM. In short, it runs like this:
as §2

The next assay concerns SKOV3. The description is as above. The settings on record: Gynecologic cancer cell panel viability, ATPlite luminescence, 48 h; series mostly up to 57.5 µM. The method in brief: as §2
For a further assay, the system named is Tov-21-G. The assay is described as above. The settings on record: Gynecologic cancer cell panel viability, ATPlite luminescence, 48 h; series mostly up to 57.5 µM. In short, it runs like this:
as §2

A further assay deals with Tov112D. The description is as above. Particulars: Gynecologic cancer cell panel viability, ATPlite luminescence, 48 h; series mostly up to 57.5 µM. The method in brief: as §2

With `CCNC(=O)[C@H]1O[C@@H](n2cnc3c(N)nc(NCCc4ccc(CCC(=O)O)cc4)nc32)[C@H](O)[C@H]1O`, the Potency result in the assay on MKL-1, in the assay with MKL-2, in the assay on NIH3T3, with UISO and in the assay with WaGa was “inactive” in each case.

Consider `COc1ccc(-c2cc(=O)c3c(O)cc(O[C@@H]4O[C@H](CO[C@@H]5O[C@@H](C)[C@H](O)[C@@H](O)[C@@H]5O)[C@@H](O)[C@H](O)[C@@H]4O)cc3o2)cc1O`, for which the Potency entry in the assay on MKL-1, in the assay with MKL-2, with NIH3T3, in the assay on UISO and in the assay with WaGa was “inactive” in each case.

In the case of `Oc1ccc(C=Cc2cc(O)cc(O)c2)cc1`, the Potency entry with MKL-1 is “inactive”.

Regarding `CCCCN(CCCC)CC(O)c1cc(Cl)cc2c1-c1ccc(Cl)cc1C2=Cc1ccc(Cl)cc1` (configuration not stated), the Potency entry with MKL-1, in the assay with MKL-2, in the assay on NIH3T3, in the assay with UISO and in the assay on WaGa was “inactive” each time.

`CN1[C@H]2CC[C@H]1CC(OC(=O)c1c[nH]c3ccccc13)C2` (some centres not stated): the Potency entry in the assay with MKL-1, with MKL-2, in the assay with NIH3T3, in the assay with UISO and in the assay on WaGa was “inactive” each time.

Consider `Cc1nc(NC(=O)N2CCC[C@@H]2C(N)=O)sc1-c1csc(C(C)(C)C)n1`, for which the Potency entry in the assay with MKL-1 and with MKL-2 was “inactive” each time.

Regarding `COc1cc(Nc2nc3ccccc3nc2NS(=O)(=O)c2ccc(NC(=O)c3ccc(C)c(OC)c3)cc2)cc(OC)c1`, the Potency entry in the assay on MKL-1, in the assay on MKL-2, with NIH3T3, in the assay with UISO, in the assay on WaGa and in the assay on C33A was “inactive” in each case. The Potency entry in the assay on CAOV3, with CASKI, with Es-2, with HeLa, in the assay with Hek293T and in the assay with JEG-3 was “inactive” in each case. Moreover, the Potency entry with OV90, in the assay with PA-1, with SKOV3, in the assay on Tov-21-G and in the assay with Tov112D was “inactive” in each case.

In the case of `Cc1cc(NC(=O)Nc2ccc(N(C)C)cc2)c2cc(F)cc(F)c2n1`, the Potency result in the assay on MKL-1, with MKL-2, in the assay with NIH3T3, in the assay with UISO and with WaGa was “inactive” throughout.

With `CC(NCCc1ccc(O)cc1)C(O)c1ccc(O)cc1` (configuration not stated), the Potency result with MKL-1, with MKL-2, in the assay on NIH3T3, in the assay on UISO and with WaGa was “inactive” each time.

Regarding `Cc1ccc(NC(=O)c2ccc(CN3CCN(C)CC3)cc2)cc1Nc1nc(-c2cccnc2)cs1`, the Potency entry with MKL-1 was “inactive”.

For `COc1cccc(OC)c1-c1cc(C(=O)NC2(C(=O)O)C3CC4CC(C3)CC2C4)nn1-c1ccnc2cc(Cl)ccc12` (configuration not stated), the Potency entry in the assay with MKL-1, in the assay on MKL-2, in the assay with NIH3T3, with UISO and in the assay on WaGa was “inactive” each time.

As for `Cc1ccc2c(=O)c3cccc(CC(=O)O)c3oc2c1C`, the Potency result with MKL-1, with MKL-2, in the assay with NIH3T3, in the assay on UISO and in the assay on WaGa was “inactive” in each case.

`CC[C@H](C)n1cc(C)c2c(C(=O)NCc3c(C)cc(C)[nH]c3=O)cc(-c3ccc(N4CCNCC4)nc3)cc21`: the Potency entry in the assay with MKL-1, in the assay on MKL-2, in the assay with NIH3T3, with UISO and in the assay on WaGa was “inactive” throughout.

Consider `CN(C)CCOc1ccc(C(=C(CCCl)c2ccccc2)c2ccccc2)cc1`, for which the Potency result in the assay with MKL-1, with MKL-2, in the assay on NIH3T3, in the assay with UISO and with WaGa was “inactive” in each case.

For `CCCCC[C@H](O)C=C[C@H]1[C@H](O)CC(=O)[C@H]1CCCCCCC(=O)O`, the Potency entry in the assay with MKL-1 was “inactive”.

For `COc1ccc(-c2oc3c(CC=C(C)C)c(O)cc(O)c3c(=O)c2O)cc1`, the Potency result in the assay with MKL-1, in the assay with MKL-2, in the assay with NIH3T3, with UISO and in the assay on WaGa was “inactive” throughout.

On to `CC(C)(C)c1[nH]cnc1C=c1[nH]c(=O)c(=Cc2ccccc2)[nH]c1=O`, for which the Potency entry with MKL-1 is “inactive”. For the same molecule, the Potency is 60.5 nM (active) in the assay with MKL-2 and 12.1 nM (active) with UISO.

On to `N[C@@H](CC(=O)N1CCn2c(nnc2C(F)(F)F)C1)Cc1cc(F)c(F)cc1F`, for which the Potency result in the assay with MKL-1, in the assay with MKL-2, in the assay on UISO and with WaGa was “inactive” each time.

For `CCOc1ccccc1N=Nc1c(C)[nH]n(-c2nc(-c3ccccc3)cs2)c1=O`, the Potency result in the assay on MKL-1, in the assay with MKL-2, in the assay with UISO and with WaGa was “inactive” in each case.

Turning to `C[C@@]1(c2cc(-c3cncnc3)c(F)cc2F)CCSC(N)=N1`, the Potency result in the assay on MKL-1, with MKL-2, in the assay with NIH3T3, in the assay with UISO, in the assay with WaGa and in the assay with C33A was “inactive” in each case. Besides, the Potency entry with CASKI, in the assay on Es-2, in the assay on HeLa, in the assay on Hek293T, with JEG-3 and in the assay on OV90 was “inactive” each time. Besides, the Potency result with PA-1, in the assay on SKOV3, with Tov-21-G and in the assay with Tov112D was “inactive” throughout.

Consider `O=[N+]([O-])c1ccc(Nc2ccccc2-c2ccccc2)c2nonc12`, for which the Potency result in the assay with MKL-1, with MKL-2, with UISO and in the assay with WaGa was “inactive” in each case.

On to `O=C(NCCCCN1CCOCC1)c1cc2ccccc2o1`, for which the Potency result with MKL-1, with MKL-2, with UISO and in the assay on WaGa was “inactive” each time.

Take `O=C(O)C1=NC(C(=O)O)CC(C=CN2c3cc(O)c(OC4OC(CO)C(O)C(O)C4O)cc3CC2C(=O)O)=C1` (configuration not stated): the Potency entry with MKL-1, in the assay on MKL-2, with UISO and with WaGa was “inactive” throughout.

Regarding `O=C1C(c2c(O)[nH]c3ccccc23)=Nc2ccccc21`, the Potency entry in the assay with MKL-1, in the assay with MKL-2, in the assay with NIH3T3, in the assay on WaGa, in the assay on C33A and in the assay on CAOV3 was “inactive” in each case. Also, the Potency entry in the assay on CASKI, with Es-2, in the assay on HeLa, in the assay on Hek293T, in the assay on JEG-3 and in the assay on OV90 was “inactive” throughout. Further, the Potency result in the assay on PA-1, with SKOV3, in the assay with Tov-21-G and in the assay with Tov112D was “inactive” each time.

Take `Cn1c(=O)c(-c2c(Cl)cccc2Cl)cc2cnc(Nc3cccc(C(=O)O)c3)nc21`: the Potency result in the assay with MKL-1, in the assay on MKL-2, in the assay on NIH3T3, in the assay with UISO, in the assay with WaGa and in the assay on C33A was “inactive” each time. Moreover, the Potency result in the assay with CAOV3, with CASKI, in the assay with Es-2, in the assay with HeLa, with Hek293T and in the assay with JEG-3 was “inactive” throughout. The Potency result with OV90, in the assay on PA-1 and in the assay with Tov112D was “inactive” in each case.
